In PubChem BioAssay (EPA / NIEHS):
Records with an inconclusive call do not appear. Calls of active or inactive are those of the source. Rule for the calls: active = hit-call score of the fitted dose curve at least 0.9, where 1 is the maximum; inconclusive = response in the unintended direction; inactive = score below 0.9.

These compounds were tested against Bile acid receptor (Homo sapiens) (UniProt Q96RI1) (assay: OT_FXR_FXRSRC1_0480: Odyssey Thera (OT) 8-hour HEK293T Protein-Complementation Assay for Farnesoid X receptor/SRC-1 Co-activator (AID 2283383)).
Sequence of Bile acid receptor (Homo sapiens) (Q96RI1 whole entry, looked up, the tested form may be a part): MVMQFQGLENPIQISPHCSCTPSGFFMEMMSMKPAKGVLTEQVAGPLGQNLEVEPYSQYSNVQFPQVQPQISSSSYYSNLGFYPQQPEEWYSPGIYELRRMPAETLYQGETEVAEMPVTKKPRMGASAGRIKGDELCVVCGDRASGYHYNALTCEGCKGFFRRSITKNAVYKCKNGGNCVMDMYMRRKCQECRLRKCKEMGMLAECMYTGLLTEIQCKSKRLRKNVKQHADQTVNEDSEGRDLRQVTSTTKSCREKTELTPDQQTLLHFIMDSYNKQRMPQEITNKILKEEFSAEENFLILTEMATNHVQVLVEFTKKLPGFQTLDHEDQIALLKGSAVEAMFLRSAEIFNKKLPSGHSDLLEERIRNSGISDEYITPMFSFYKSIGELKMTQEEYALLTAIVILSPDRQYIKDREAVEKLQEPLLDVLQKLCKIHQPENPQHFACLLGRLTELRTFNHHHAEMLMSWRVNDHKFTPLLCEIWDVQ
Protocol: OT_FXR_FXRSRC1_0480 is a cell-based assay that uses HEK293T, a human kidney cell line, with measurements taken at 8 hours after chemical dosing in a 384-well plate.OT_FXR_FXRSRC1_0480 is one of one assay component(s) measured or calculated from the OT_FXR_FXRSRC1_0480 assay. It is designed to make measurements of protein fragment complementation, a form of binding reporter, as detected with fluorescence intensity signals by Protein-fragment Complementation technology.Data from the assay component OT_FXR_FXRSRC1_0480 was analyzed into 1 assay endpoint. This assay endpoint, OT_FXR_FXRSRC1_0480, was analyzed in the positive analysis fitting direction relative to DMSO as the negative control and baseline of activity. Using a type of binding reporter, measures of receptor for gain-of-signal activity can be used to understand the binding at the pathway-level as they relate to the gene NR1H4. Furthermore, this assay endpoint can be referred to as a primary readout, because the performed assay has only produced 1 assay endpoint. To generalize the intended target to other relatable targets, this assay endpoint is annotated to the nuclear receptor intended target family, where the subfamily is non-steroidal.
Protein-fragment complementation assay, or PCA, is a method for the identification and quantification of protein-protein interactions. In the PCA, the proteins of interest ("bait" and "prey") are each covalently linked to fragments of a third protein (e.g. DHFR, which acts as a "reporter"). Interaction between the bait and the prey proteins brings the fragments of the reporter protein in close proximity to allow them to form a functional reporter protein whose activity can be measured.
`CCc1cccc(O)c1` was tested, and the outcome was “inactive”.
With `CCCCCCCCCO` the outcome was “inactive”.
For `C1=COCCC1`, the outcome was “inactive”.
With `OC[C@H]1O[C@@H](O[C@H]2[C@H](O)[C@@H](O)[C@H](O)O[C@@H]2CO)[C@H](O)[C@@H](O)[C@H]1O` the outcome was “inactive”.
`CC(=O)c1ccc2ccccc2c1` was tested, and the outcome was “inactive”.
`O=S(=O)(O)c1cc(S(=O)(=O)O)c2c(N=Nc3ccccc3)c(O)ccc2c1` was tested, and the outcome was “inactive”.
For `CCCc1ccc(O)cc1`, the outcome was “inactive”.
In the case of `CC(=O)C1=C(C)[C@@H]2C[C@@]3(C1)[C@H](C)CC[C@H]3C2(C)C`, the AC50 is reported as 37.2 µM (active).
With `COc1ccccc1O` the outcome was “inactive”.
In the case of `CC1COC(=O)O1` (stereo unspecified), the outcome is reported as “inactive”.
`NC(=O)c1cccnc1` was tested, and the outcome was “inactive”.
With `CCCCCCCCOS(=O)(=O)O` the outcome was “inactive”.
For `O=C1OC2(c3ccc(O)cc3Oc3cc(O)ccc32)c2ccccc21`, the AC50 was 13.1 µM (active).
`CCCCCC1CCC(=O)O1` (stereo unspecified) was tested, and the outcome was “inactive”.
`CCC(C)(CCCC(C)C)OC(C)=O` (stereo unspecified) was tested, and the outcome was “inactive”.
In the case of `CCC(C)(C)C1CCC(OC)CC1` (stereo unspecified), the outcome is reported as “inactive”.
With `CC(=O)C1C(=O)C=C(C)OC1=O` (stereo unspecified) the outcome was “inactive”.
In the case of `CC1=CCC(C(C)(C)O)CC1` (stereo unspecified), the outcome is reported as “inactive”.
In the case of `COc1ccc2[nH]cc(CCNC(C)=O)c2c1`, the outcome is reported as “inactive”.
For `CCC(=O)OC(C)(C)C1CC=C(C)CC1` (stereo unspecified), the AC50 was 83.9 µM (active).
In the case of `CCCCCC(=O)O[C@]1(C(C)=O)CC[C@H]2[C@@H]3CCC4=CC(=O)CC[C@]4(C)[C@H]3CC[C@@]21C`, the AC50 is reported as 5.16 µM (active).
